For assay [1], the target named is Protein phosphatase 1D (Homo sapiens) (UniProt O15297). Description: RapidFire Mass Spectrometry qHTS Assay for Modulators of WT P53-Induced Phosphatase 1 (WIP1) (AID 1347424). Also: series mostly up to about 63 µM. A digest of the protocol: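 RapidFire MS readout of dephosphorylated VEPPL-S-QETFS product, with 1 uM isotope-labelled peptide standard. Reaction: 10 nM WIP1, 2 uM phosphopeptide substrate, 5 min, room temperature, after 1 h compound preincubation; stopped with 0.5% formic acid.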
Sequence of Protein phosphatase 1D (Homo sapiens) (O15297 whole entry, looked up): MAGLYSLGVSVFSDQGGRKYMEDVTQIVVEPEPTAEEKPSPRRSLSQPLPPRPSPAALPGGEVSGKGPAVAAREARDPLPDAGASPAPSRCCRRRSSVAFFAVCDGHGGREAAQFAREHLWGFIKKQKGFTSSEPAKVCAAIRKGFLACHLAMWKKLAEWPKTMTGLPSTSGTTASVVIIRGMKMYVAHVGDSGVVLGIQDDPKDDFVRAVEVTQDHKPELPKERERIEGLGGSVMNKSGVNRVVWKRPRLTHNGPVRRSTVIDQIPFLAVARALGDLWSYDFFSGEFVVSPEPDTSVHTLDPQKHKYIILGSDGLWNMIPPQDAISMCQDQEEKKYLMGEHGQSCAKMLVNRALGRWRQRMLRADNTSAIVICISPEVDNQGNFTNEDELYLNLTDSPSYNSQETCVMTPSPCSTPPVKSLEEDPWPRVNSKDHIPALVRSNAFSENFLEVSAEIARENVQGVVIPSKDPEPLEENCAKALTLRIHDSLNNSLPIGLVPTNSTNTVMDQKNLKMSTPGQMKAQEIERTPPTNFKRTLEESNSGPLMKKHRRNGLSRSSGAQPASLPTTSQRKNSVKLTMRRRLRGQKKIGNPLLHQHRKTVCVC

Assay [2] is described as follows: Primary qHTS for inhibitors of La Crosse Virus (LACV) - induced cell death in SH-SY5Y cells (AID 1508616).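 Also: top concentration of the series differs between compounds; higher means more rescue of cells from virus-induced death.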 The gist of the method: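 Screening measures cell viability in LACV-infected SH-SY5Y cultures. Compound was added before virus (0.01 MOI), and ATP was detected by luminescence 6 days later.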
Assay [3] deals with Calcium and integrin-binding protein 1 (Homo sapiens) (UniProt Q99828). Briefly: Primary qHTS for Identification of Calcium Integrin Binding Protein 1 (CIB1) Competitor (AID 1508620).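 Also: GST tagged CIB1 binding a fluorescein labelled alphaIIb integrin peptide tracer; top concentration of the series differs between compounds.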 A digest of the protocol:
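Fluorescence polarization competition: GST-tagged CIB1 (1 uM final) preincubated with compound 15 min at room temperature, then FITC-labelled alphaIIb peptide (100 nM final) added. After 15 min at room temperature, polarization read at Ex 480/Em 540.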

Assay [4] is described as follows: Primary qHTS for small molecule stabilizers of the endoplasmic reticulum resident proteome: Secreted ER Calcium Modulated Protein (SERCaMP) assay (AID 1508630). A digest of the protocol: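 The SH-SY5Y reporter protocol was run at 3 concentrations up to 38.3 uM (primary) or 11 concentrations (follow-up): 16 h compound, 100 nM thapsigargin for 4 h, then extracellular luciferase luminescence.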

Assay [5] addresses Protein phosphatase 1D (Homo sapiens) (UniProt O15297). Description: Rhodamine-PBP qHTS Assay for Modulators of WT P53-Induced Phosphatase 1 (WIP1) (AID 1347425). The gist of the method:
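5 nM WIP1 + 10 uM Rh-PBP, 50 mM Tris pH 7.5, 30 mM MgCl2, 1 mM TCEP, 0.1 mM EGTA, BSA; cpds pinned, 1 hr RT; + 10 uM phosphopeptide; fluorescence 1-min reads x 11 min; delta = f1 - f0.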

The nature of assay [6]: A High-Content qHTS Against Drug Library for the Identification of Small Molecules that Inhibit DYT1 Early Onset Primary Dystonia-Associated Cell Pathology (AID 1645839; calls by dose curve; also: series mostly up to about 46 µM). The gist of the method: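 Cells were seeded and left for 24 h, then dosed with compound alongside tetracycline induction of mutant EGFP-TorsinA. They were incubated for 48 h, fixed in 4% paraformaldehyde, permeabilized and imaged for mislocalization (%pathology) and cell count.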

The nature of assay [7]: Primary qHTS for inhibitors of nuclear receptor binding SET domain protein 2 (NSD2) in an isogenic RCH-ACV NSD2 p.E1099K mutant (9B) (AID 1645876). Also: nearly all actives have a fitted effect of over 70% in size. Also: potency is read from the fitted curve at half-maximal effect.
Assay [8] in a line: Primary qHTS for inhibitors of nuclear receptor binding SET domain protein 2 (NSD2) in an RCH-ACV wild type WT cells (2C) (AID 1645877). Also: nearly all actives have a fitted effect of over 70% in size. Also: potency is read from the fitted curve at half-maximal effect.
Assay [9] deals with Cytochrome P450 2D6 (Homo sapiens) (UniProt P10635). Briefly: Cytochrome P450 family 2 subfamily D member 6 (CYP2D6) small molecule antagonists: luciferase biochemical (cell-free) qHTS assay (AID 1645840; active = well fitted curve in the direction sought with a large enough effect in the repeat runs; an effect the other way counts as inactive or inconclusive; also: nearly all actives have a fitted effect of over 55% in size; also: potency is read from the fitted curve at half-maximal effect). A digest of the protocol: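 P450-Glo CYP2D6 system: proluciferin substrate converted by enzyme to luciferin, read by luminescence proportional to activity. Enzyme-substrate mix with compound 10 min at room temperature, then NADPH regeneration 1 h before detection reagent.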
Sequence of Cytochrome P450 2D6 (Homo sapiens) (P10635 whole entry, looked up): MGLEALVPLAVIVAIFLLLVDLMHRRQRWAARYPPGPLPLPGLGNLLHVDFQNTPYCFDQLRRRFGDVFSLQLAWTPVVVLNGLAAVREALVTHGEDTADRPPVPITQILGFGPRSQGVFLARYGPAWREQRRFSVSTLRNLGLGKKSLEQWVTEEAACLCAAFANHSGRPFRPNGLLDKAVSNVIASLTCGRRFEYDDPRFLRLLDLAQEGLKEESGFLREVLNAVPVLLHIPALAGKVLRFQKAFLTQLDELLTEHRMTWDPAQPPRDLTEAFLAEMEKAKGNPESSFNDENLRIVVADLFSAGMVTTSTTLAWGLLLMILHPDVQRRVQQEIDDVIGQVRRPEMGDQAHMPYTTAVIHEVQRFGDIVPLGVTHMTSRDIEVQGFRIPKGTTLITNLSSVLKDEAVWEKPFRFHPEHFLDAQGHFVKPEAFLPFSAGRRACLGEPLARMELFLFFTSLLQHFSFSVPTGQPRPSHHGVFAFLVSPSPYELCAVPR

The target in assay [10] is Cytochrome P450 2C9 (Homo sapiens) (UniProt P11712). Briefly: Cytochrome P450 family 2 subfamily C member 9 (CYP2C9) small molecule antagonists: luciferase biochemical (cell-free) qHTS assay (AID 1645842; active = well fitted curve in the direction sought with a large enough effect in the repeat runs; an effect the other way counts as inactive or inconclusive; also: nearly all actives have a fitted effect of over 55% in size; also: potency is read from the fitted curve at half-maximal effect). A digest of the protocol:
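P450-Glo CYP2C9 system: proluciferin substrate with enzyme in mix containing 0.4% BSA, 10 min at room temperature, then NADPH regeneration solution added and incubated 1 h at 37C. Detection reagent stopped reaction; luminescence read after 20 min as RLU.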

A short description of assay [11]: Validation qHTS assay for inhibitors of Activation Induced Cytidine Deaminase (AID): UDG Counterscreen signal (AID 1347427). A digest of the protocol: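 Fluorescence at 560 nm excitation, 665 nm emission reports UDG signal after 250 mM NaOH (2x) addition and 30 min. Enzymes (AID 1 uM, UDG 2 U/mL, at 4/3x) preincubated 10 min with compound, then 4 h with 4x 250 nM DJC20/DJC23 substrate at room temperature.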

Assay [12] has as its target Calcium and integrin-binding protein 1 (Homo sapiens) (UniProt Q99828). Description: Validation qHTS for Identification of Calcium Integrin Binding protein 1 (CIB1) Competitor (AID 1508618). The gist of the method: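 Displacement of FITC-alphaIIb peptide (100 nM) from CIB1-GST (1 uM) is monitored by polarization in quantitative HTS format; buffer carries 5 mM CaCl2 and 125 mM NaCl at pH 7.4, incubations are at room temperature.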

The target of assay [13] is Papain (Carica papaya) (UniProt P00784). Briefly: Primary qHTS assay for inhibitors of the protease papain (AID 1645873).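 Also: papain turnover of Z-FR-AMC read as the AMC fluorescence gain over 10 min; series mostly up to about 50 µM.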
Sequence of Papain (Carica papaya) (P00784 whole entry, looked up): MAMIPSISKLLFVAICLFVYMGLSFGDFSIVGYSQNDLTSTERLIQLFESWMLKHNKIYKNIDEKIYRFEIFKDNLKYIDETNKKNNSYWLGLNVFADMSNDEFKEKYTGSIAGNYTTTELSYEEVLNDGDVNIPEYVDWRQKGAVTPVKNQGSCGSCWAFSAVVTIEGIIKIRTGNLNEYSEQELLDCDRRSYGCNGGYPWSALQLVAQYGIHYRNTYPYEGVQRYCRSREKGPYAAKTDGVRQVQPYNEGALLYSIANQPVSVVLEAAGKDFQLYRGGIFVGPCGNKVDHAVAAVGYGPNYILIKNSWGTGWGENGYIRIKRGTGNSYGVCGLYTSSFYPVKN
Assay [14] addresses Cytochrome P450 3A4 (Homo sapiens) (UniProt P08684). Description: Cytochrome P450 family 3 subfamily A member 4 (CYP3A4) small molecule antagonists: luciferase qHTS assay (AID 1645841; active = well fitted curve in the direction sought with a large enough effect in the repeat runs; an effect the other way counts as inactive or inconclusive; also: nearly all actives have a fitted effect of over 45% in size). A digest of the protocol:
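P450-Glo CYP3A4 enzyme with proluciferin substrate preincubated 10 min with compound at room temperature, then NADPH regeneration 1 h. Luciferin detection reagent added for 20 min; luminescence recorded. Ketoconazole positive control.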

“And” between values parts separate entries of the source, which are not always exact repeats. Equal entries are not always repeated. Records with an inconclusive call do not appear. Some compounds were tested as several samples or in several runs, with calls that do not always agree. The source made the active and inactive calls. Unless noted, calls follow the shape of the dose curve; as a rule, active = well fitted curve in the direction sought with a large enough effect; inconclusive = small, poorly fitted or top-dose-only effect, or another doubt; inactive = no such curve, though single readings can be large; an effect the other way counts as inactive or inconclusive.

Sequence of Calcium and integrin-binding protein 1 (Homo sapiens) (Q99828 whole entry, looked up): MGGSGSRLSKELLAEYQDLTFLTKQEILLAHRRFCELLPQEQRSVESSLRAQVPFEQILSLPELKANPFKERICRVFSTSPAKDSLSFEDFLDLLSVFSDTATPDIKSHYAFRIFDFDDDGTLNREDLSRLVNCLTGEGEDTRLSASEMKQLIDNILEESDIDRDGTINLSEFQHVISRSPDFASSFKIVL
Sequence of Cytochrome P450 2C9 (Homo sapiens) (P11712 whole entry, looked up): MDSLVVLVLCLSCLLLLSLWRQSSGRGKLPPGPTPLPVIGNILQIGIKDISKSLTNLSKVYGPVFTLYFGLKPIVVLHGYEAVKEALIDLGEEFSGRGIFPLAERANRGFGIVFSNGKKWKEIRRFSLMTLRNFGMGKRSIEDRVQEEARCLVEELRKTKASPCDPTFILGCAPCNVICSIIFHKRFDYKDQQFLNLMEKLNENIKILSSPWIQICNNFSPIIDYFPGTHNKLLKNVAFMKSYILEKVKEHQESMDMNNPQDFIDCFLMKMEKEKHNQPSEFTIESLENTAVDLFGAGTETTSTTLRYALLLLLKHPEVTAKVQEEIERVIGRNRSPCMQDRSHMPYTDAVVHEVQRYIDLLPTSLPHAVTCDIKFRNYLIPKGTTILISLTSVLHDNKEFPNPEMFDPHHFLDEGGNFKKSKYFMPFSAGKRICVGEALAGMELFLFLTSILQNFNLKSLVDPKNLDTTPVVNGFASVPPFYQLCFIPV
Sequence of Cytochrome P450 3A4 (Homo sapiens) (P08684 whole entry, looked up): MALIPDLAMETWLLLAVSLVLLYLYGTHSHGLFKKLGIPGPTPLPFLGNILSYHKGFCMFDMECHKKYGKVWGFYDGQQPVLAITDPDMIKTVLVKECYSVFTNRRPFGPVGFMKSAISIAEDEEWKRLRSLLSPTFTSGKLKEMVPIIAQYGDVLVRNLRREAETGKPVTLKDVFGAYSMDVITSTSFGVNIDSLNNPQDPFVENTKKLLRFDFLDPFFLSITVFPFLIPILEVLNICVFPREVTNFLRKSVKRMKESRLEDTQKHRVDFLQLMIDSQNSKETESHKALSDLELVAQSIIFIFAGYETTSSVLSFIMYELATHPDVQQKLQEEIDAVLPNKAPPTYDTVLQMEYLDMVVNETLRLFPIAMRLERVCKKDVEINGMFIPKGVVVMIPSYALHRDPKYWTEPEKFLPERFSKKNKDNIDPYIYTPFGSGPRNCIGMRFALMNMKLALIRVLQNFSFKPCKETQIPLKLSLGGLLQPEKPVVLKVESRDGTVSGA

With `CC(C)c1nc(CN(C)C(=O)N[C@H](C(=O)N[C@@H](Cc2ccccc2)C[C@H](O)[C@H](Cc2ccccc2)NC(=O)OCc2cncs2)C(C)C)cs1`, the Potency result in assay [1], in assay [2], in assay [3] and in assay [4] was “inactive” each time.

Consider `Nc1ccc(S(N)(=O)=O)cc1`, for which the Potency entry in assay [1], in assay [2], in assay [3], in assay [4], in [6] and in [7] was “inactive” each time. Moreover, in assay [8], the Potency entry is “inactive”. The outcome in assay [5] was inactive.

`Cc1ccc(NC(=O)c2ccc(CN3CCN(C)CC3)cc2)cc1Nc1nccc(-c2cccnc2)n1`: the Potency result in assay [1], in assay [2], in [4] and in assay [9] was “inactive” each time. The call in assay [5] was inactive. Besides, the Potency entry in [10] was “inactive and 23.9 µM (active)”; in assay [7] it was 15 µM (active) and 20.6 µM (active) and 18.6 µM (active); in assay [8] it was 13.3 µM (active) and 18.4 µM (active) and 16.6 µM (active).

On to `COc1ccc2cc([C@H](C)C(=O)O)ccc2c1`, for which the Potency entry in assay [1], in assay [11], in assay [2], in assay [3], in assay [6] and in [13] was “inactive” throughout. The outcome in assay [12] was inactive.

In the case of `O=C(OC1C[C@H]2CC[C@@H](C1)[N+]21CCCC1)C(O)(c1ccccc1)c1ccccc1` (some centres not stated), the Potency entry in assay [1], in [2], in [3], in [4], in [6] and in assay [10] was “inactive” each time. Also, the call in assay [5] and in assay [14] was inactive. For the same molecule, the Potency in [9] is 6.17 µM (active).

For `CC(=O)Nc1ccc(O)cc1`, the Potency result in [1], in assay [4], in assay [6], in assay [9] and in assay [10] was “inactive” each time. In addition, the result in assay [5] was inactive.
